According to PubChem BioAssay (Tox21):
Unmarked numbers belong to inactive results. Activity calls are given as the source filed them. Calls come from the whole dose curve; as a rule, active = well fitted curve in the direction sought with a large enough effect in the repeat runs; inconclusive = weak or mixed curves; inactive = flat fitted curve, though single readings scatter.

assay: qHTS assay to test for compound auto fluorescence at 460 nm (blue) in HEK293 cell free culture (AID 720681); conditions: cell-free medium, autofluorescence 405/460 nm (blue); series mostly up to 91.3 µM; fluorescence, % of fluorescent control: at the top concentration
In short: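 Test compounds were pinned into cell-free culture medium (DMEM with 10% FBS) and fluorescence was read directly at Ex/Em 405/460 nm. Signals were expressed as fluorescence equivalents of triamterene, with DMSO vehicle as control.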
% is set by controls: 0 for no effect and ±100 for the full control effect.

| Compound | fluorescence, % of fluorescent control | Potency |
| --- | --- | --- |
| CC1CCc2cc(F)cc3c(=O)c(C(=O)O)cn1c23 (stereo not given) | -0.0354% [at 46 µM] |  |
| CC1=CCC(C(C)C)C=C1 (stereo not given) | -0.148% |  |
| CC(=O)c1ccc2c(c1)[C@H](NC(=O)c1ccc(F)cc1)[C@@H](O)C(C)(C)O2 | -0.191% |  |
| C=C(C)C(=O)OC(C)C | -0.174% |  |
| CCOc1cc(OCC)c(C(=O)CCC(=O)O)cc1OCC | -0.114% [at 46 µM] |  |
| CC(C)CCCC(C)CCO (stereo not given) | -0.391% |  |
| CC(C)(C)C1CCCCC1O (stereo not given) | 0.0635% |  |
| CCC(=O)OC(C)(C)C1CC=C(C)CC1 (stereo not given) | 0.102% |  |
| Cc1ncsc1CCO | -0.185% |  |
| CCCOc1ccc2nc(NC(=O)OC)[nH]c2c1 | -0.102% [at 46 µM] |  |
| COCCOCCOCCOCCOC | 0.0069% |  |
| CC(=O)Nc1ccc(/C=N/NC(N)=S)cc1 |  | inactive |
| COc1ccc(C(C)=O)cc1 | -0.33% [at 95.7 µM] |  |
| CCCCCCCCCO | 0.0699% |  |
| CC[C@H](C)[C@H](N)C(=O)O | 0.0202% [at 46 µM] |  |
| Cc1cc(NC(=O)C(=O)O)cc(C)c1Oc1ccc(O)c2c1CCC2 | 0.0651% |  |

| Compound | fluorescence, % of fluorescent control | Potency |
| --- | --- | --- |
| O=C(C(=O)c1ccc(Br)cc1)c1ccc(Br)cc1 | -0.0047% [at 18.6 µM] |  |
| C#CCOC(=O)[C@@H](C)Oc1ccc(Oc2ncc(Cl)cc2F)cc1 | 0.0065% |  |
| CC(C)=CCCC(C)CC=O (stereo not given) | 0.321% |  |
| COCCO | 0.0119% |  |
| O=C=NC1CCC(CC2CCC(N=C=O)CC2)CC1 (stereo not given) | 0.0923% |  |
| CC(C)c1cccc(C(C)C)c1NC(=O)NS(=O)(=O)c1cc(C(C)(C)O)co1 | -0.363% |  |
| N#Cc1cc2ccccc2c2ccccc12 | 0.0292% |  |
| C1=Cc2ccccc2C1 | 0.0692% |  |
| Cc1cccc(OCCOc2cccc(C)c2)c1 | -0.0105% [at 95.7 µM] |  |
| Cc1ccc(C(=O)C(C)CN2CCCCC2)cc1 (stereo not given) |  | inactive |
| N#Cc1c(F)cccc1F | -0.18% |  |
| Nc1cnn([C@@H]2O[C@H](CO)[C@@H](O)[C@H]2O)c(=O)n1 | -0.249% |  |
| O=C1[C@H](CC[C@H](O)c2ccc(F)cc2)[C@@H](c2ccc(O)cc2)N1c1ccc(F)cc1 | -0.0421% [at 46 µM] |  |
| CC(C)(C)C(=O)OCOP(=O)(COCCn1cnc2c(N)ncnc21)OCOC(=O)C(C)(C)C | 0.259% [at 46 µM] |  |
| CCCCCCc1ccc(N)cc1 | 0.0088% |  |
| CC(=O)[C@@]1(O)CC[C@H]2[C@@H]3C[C@H](C)C4=CC(=O)CC[C@]4(C)[C@H]3CC[C@@]21C | -0.0156% [at 46 µM] |  |

assay: qHTS assay to test for compound auto fluorescence at 535 nm (green) in HEK293 cell free culture (AID 720682); conditions: cell-free medium, green autofluorescence 485/535 nm, hits give high values; series mostly up to 91.3 µM; activity change: at the top concentration
In short: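 Measurement is a direct plate read of green fluorescence (485 nm in, 535 nm out) after compound addition to serum-supplemented DMEM lacking cells, with fluorescein used to express intensities.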

| Compound | activity change | outcome |
| --- | --- | --- |
| CC1CCc2cc(F)cc3c(=O)c(C(=O)O)cn1c23 (stereo not given) | -0.0263% [at 46 µM] |  |
| CC1=CCC(C(C)C)C=C1 (stereo not given) | 0.0368% |  |
| CC(=O)c1ccc2c(c1)[C@H](NC(=O)c1ccc(F)cc1)[C@@H](O)C(C)(C)O2 | -0.0147% |  |
| C=C(C)C(=O)OC(C)C | -0.0599% |  |
| CC(C)c1ccccc1C(C)C | 0.0986% |  |
| CCOc1cc(OCC)c(C(=O)CCC(=O)O)cc1OCC | 0.0366% [at 46 µM] |  |
| CC(C)CCCC(C)CCO (stereo not given) | 0.017% |  |
| CCC(=O)OC(C)(C)C1CC=C(C)CC1 (stereo not given) | 0.045% |  |
| Cc1ncsc1CCO | -0.118% |  |
| COCCOCCOCCOCCOC | 0.0139% |  |
| CC(=O)Nc1ccc(/C=N/NC(N)=S)cc1 |  | inactive |
| COc1ccc(C(C)=O)cc1 | -0.0329% [at 95.7 µM] |  |
| CCCCCCCCCO | -0.0202% |  |
| Cc1cc(NC(=O)C(=O)O)cc(C)c1Oc1ccc(O)c2c1CCC2 | 0.0029% |  |
| O=C(C(=O)c1ccc(Br)cc1)c1ccc(Br)cc1 | 0.0143% [at 18.6 µM] |  |
| O=C=NC1CCC(CC2CCC(N=C=O)CC2)CC1 (stereo not given) | -0.0211% |  |
| CC(C)c1cccc(C(C)C)c1NC(=O)NS(=O)(=O)c1cc(C(C)(C)O)co1 | -0.0532% |  |
| Nc1nc(N)c2nc(CNc3ccc(C(=O)N[C@@H](CCC(=O)O)C(=O)O)cc3)cnc2n1 |  | inactive |
| C1=Cc2ccccc2C1 | -0.135% |  |
| CCCCCc1ccc(N)cc1 | 0.0615% |  |
| Cc1cccc(OCCOc2cccc(C)c2)c1 | -0.0783% [at 95.7 µM] |  |
| N#Cc1c(F)cccc1F | -0.0692% |  |
| CC[C@H](C)[C@@H](C(=O)O)n1sc2ccccc2c1=O | 0.0287% |  |
| CC(C)(C)C(=O)OCOP(=O)(COCCn1cnc2c(N)ncnc21)OCOC(=O)C(C)(C)C | 0.487% [at 46 µM] |  |
| CC(=O)CC(=O)c1ccccc1 | 0.0359% |  |

assay: qHTS assay to test for compound auto fluorescence at 590 nm (red) in HEK293 cell free culture (AID 720683); conditions: cell-free medium autofluorescence, Ex540/Em590 red; series mostly up to 91.3 µM; fluorescence, % of fluorescent control: at the top concentration
In short: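 Tox21 10K library compounds were pinned into cell-free DMEM with 10% FBS and fluorescence was read at excitation 540 nm. Activity is expressed as Rose Bengal sodium equivalency.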

| Compound | fluorescence, % of fluorescent control | outcome |
| --- | --- | --- |
| CC1CCc2cc(F)cc3c(=O)c(C(=O)O)cn1c23 (stereo not given) | -0.0497% [at 46 µM] |  |
| CC1=CCC(C(C)C)C=C1 (stereo not given) | -0.412% |  |
| CC(=O)c1ccc2c(c1)[C@H](NC(=O)c1ccc(F)cc1)[C@@H](O)C(C)(C)O2 | -0.257% |  |
| C=C(C)C(=O)OC(C)C | -0.173% |  |
| CC(C)c1ccccc1C(C)C | 0.1% |  |
| CCOc1cc(OCC)c(C(=O)CCC(=O)O)cc1OCC | -0.3% [at 46 µM] |  |
| CC(C)CCCC(C)CCO (stereo not given) | -0.536% |  |
| CC(C)(C)C1CCCCC1O (stereo not given) | 0.175% |  |
| CCC(=O)OC(C)(C)C1CC=C(C)CC1 (stereo not given) | 0.189% |  |
| Cc1ncsc1CCO | -0.226% |  |
| CCCOc1ccc2nc(NC(=O)OC)[nH]c2c1 | 0.286% [at 46 µM] |  |
| COCCOCCOCCOCCOC | -0.29% |  |
| CC(=O)Nc1ccc(/C=N/NC(N)=S)cc1 |  | inactive |
| COc1ccc(C(C)=O)cc1 | -0.113% [at 95.7 µM] |  |
| N=C(N=C(N)N)N1CCOCC1 | 0.292% [at 18.6 µM] |  |
| CCCCCCCCCO | 0.0995% |  |
| CC[C@H](C)[C@H](N)C(=O)O | -0.0058% [at 46 µM] |  |
| Cc1cc(NC(=O)C(=O)O)cc(C)c1Oc1ccc(O)c2c1CCC2 | -0.0803% |  |
| O=C(C(=O)c1ccc(Br)cc1)c1ccc(Br)cc1 | -0.0329% [at 18.6 µM] |  |

| Compound | fluorescence, % of fluorescent control | outcome |
| --- | --- | --- |
| C#CCOC(=O)[C@@H](C)Oc1ccc(Oc2ncc(Cl)cc2F)cc1 | -0.0081% |  |
| CC(C)=CCCC(C)CC=O (stereo not given) | 0.464% |  |
| COCCO | 0.276% |  |
| O=C=NC1CCC(CC2CCC(N=C=O)CC2)CC1 (stereo not given) | 0.357% |  |
| CC(C)c1cccc(C(C)C)c1NC(=O)NS(=O)(=O)c1cc(C(C)(C)O)co1 | -0.365% |  |
| N#Cc1cc2ccccc2c2ccccc12 | 0.0149% |  |
| Nc1nc(N)c2nc(CNc3ccc(C(=O)N[C@@H](CCC(=O)O)C(=O)O)cc3)cnc2n1 |  | inactive |
| C1=Cc2ccccc2C1 | -0.135% |  |
| CCCCCc1ccc(N)cc1 | -0.0144% |  |
| Cc1cccc(OCCOc2cccc(C)c2)c1 | -0.606% [at 95.7 µM] |  |
| Cc1ccc(C(=O)C(C)CN2CCCCC2)cc1 (stereo not given) |  | inactive |
| N#Cc1c(F)cccc1F | -0.519% |  |
| Nc1cnn([C@@H]2O[C@H](CO)[C@@H](O)[C@H]2O)c(=O)n1 | 0.0411% |  |
| CC[C@H](C)[C@@H](C(=O)O)n1sc2ccccc2c1=O | -0.0357% |  |
| O=C1[C@H](CC[C@H](O)c2ccc(F)cc2)[C@@H](c2ccc(O)cc2)N1c1ccc(F)cc1 | -0.187% [at 46 µM] |  |
| CC(C)(C)C(=O)OCOP(=O)(COCCn1cnc2c(N)ncnc21)OCOC(=O)C(C)(C)C | -0.0482% [at 46 µM] |  |
| CC(=O)CC(=O)c1ccccc1 | -0.161% |  |
| CCCCCCc1ccc(N)cc1 | 0.178% |  |
| CC(=O)[C@@]1(O)CC[C@H]2[C@@H]3C[C@H](C)C4=CC(=O)CC[C@]4(C)[C@H]3CC[C@@]21C | -0.143% [at 46 µM] |  |
